Measured values reported in PubChem BioAssay (NCI).
This is part of a sample that, as a whole, favours compounds with a hit. Of some 83,000 tested, about 20% had one in any assay.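 Cell lines were cultured in 96-well plates, exposed to a single compound concentration, and assessed for percent growth 48 hours later.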 Unmarked numbers belong to inactive results. Active and inactive are the calls of the source. Rule for the calls: active = growth percent below 10; inactive = the rest.

test system: HL-60(TB) leukemia; experiment: NCI-60 one-dose screen, 48 h (100 = growth as untreated, 0 = no growth, -100 = all killed); details: 10 µM unless noted

Structure (SMILES)	growth
CCc1ccc(NC(=O)N[C@@H](Cc2cccc(C)c2)C(=O)N[C@@H]2C(=O)N3CCC[C@H]3C(=O)N3CCCC[C@H]3C(=O)N[C@@H](CO)C(=O)N3C[C@H](C)C[C@H]3C(=O)O[C@H]2C)c(F)c1	15.8%
COC(=O)c1ccc(NC2=C(Cl)C(=O)c3nc(C)ccc3C2=O)cc1	21.2%
NC(=O)c1cccc(-n2ccc3cc(NC(=O)Nc4ccc(N5CCOCC5)c(C(F)(F)F)c4)ccc32)n1	-52.2% (active)
COC(=O)c1cccc(NC2=C(Cl)C(=O)c3nc(C)ccc3C2=O)c1	24.3%
CS(=O)(=O)c1ncc(-c2ccccc2)cn1	103%
CS(=O)(=O)c1ccc2c(c1)c1c(n2Cc2ccc(Cl)cc2)CCCC1	70.5%
COc1ccc2[nH]cc(/C=N/Nc3nc4ccccc4s3)c2c1	39.1%
CCN1CCN(S(=O)(=O)c2oc(-c3ccc(Cl)cc3)nc2C#N)CC1	7.25% (active)
CC[C@@](C)(NC(=O)C(C)(C)NC(=O)[C@@H](NC(=O)[C@@H]1CCCN1C(=O)C(C)(C)NC(=O)[C@H](CC(C)C)NC(=O)CNC(=O)C(C)(C)NC(=O)[C@@H](NC(=O)C(C)(C)NC(=O)[C@H](CCC(N)=O)NC(=O)[C@H](C)NC(=O)C(C)(C)NC(=O)[C@H](C)NC(=O)C(C)(C)NC(=O)[C@H](C)NC(=O)C(C)(C)NC(C)=O)C(C)C)C(C)C)C(=O)N[C@@H](CCC(N)=O)C(=O)N[C@@H](CCC(N)=O)C(=O)N[C@H](CO)CC1CCCCC1	-35.2% [5 µM] (active)
Cn1ncc2ncc(-c3ccc4ncc(C#N)c(N5CCc6cc(F)c(Cl)cc65)c4c3)cc21	26.7%
Cc1[nH]c(C(=O)Nc2ccccc2OCc2cccc(C(=O)NC3CCNC3)c2)c(Cl)c1Cl (stereo not given)	71.4%
CN1CCN(c2ccc(Nc3nc(NCCCNS(=O)(=O)c4ccc(C(F)(F)F)cc4)c4sccc4n3)cc2)CC1	-47.4% (active)
CC(C)(C)n1nnnc1C(Nc1cccc2c1OCO2)c1cc2cccc3ccc4cccc1c4c32 (stereo not given)	85.2%
CCc1ccc(SC2c3ccc(N(CC)CC)cc3Oc3nc(N)c(C#N)c(N)c32)cc1 (stereo not given)	-12.5% (active)
Clc1ccc2c(NCCCN3CCOCC3)c3oc4ccccc4c3nc2c1	37.9%
N/C(=N\C(N)=N\c1nc2ccccc2s1)c1ccncc1Cl	6.91% (active)
CCc1nn2c(C)cc(C)nc2c1Cc1ccc(/C=C/CN2CCN(CCOCCOCCN3CCN(C/C=C/c4ccc(Cc5c(CC)nn6c(C)cc(C)nc56)cc4)CC3)CC2)cc1	-51.4% (active)
N#Cc1nc(-c2ccc(Cl)cc2)oc1N1CCC(S(=O)(=O)N2CCOCC2)CC1	112%
C=C(C)[C@@H]1CC[C@]2(C(=O)NCCCCCN(CCC#N)CCC#N)CC[C@]3(C)[C@H](CC[C@@H]4[C@@]5(C)CCC(=O)C(C)(C)[C@@H]5CC[C@]43C)[C@@H]12	127%
Oc1ccc(CSc2nnc(-c3ccccc3)o2)c2cccnc12	7.7% (active)

Structure (SMILES)	growth
CCOC(=O)C1=C(C)Nc2nc3ccccc3n2C1c1ccccc1 (stereo not given)	85.6%
CCN(CC)CCN1C(=O)c2c(c3c4cc(Br)ccc4[nH]c3c3ccc4ccccc4c23)C1=O	-35% (active)
O=C(Nc1cccc(-c2nc(-c3ccc(NC(=O)c4cccnc4)cc3Cl)no2)c1)Nc1ccc(NC(=O)C2CC2)c(C(F)(F)F)c1	-41.5% (active)
C#C[C@]1(O)CC[C@H]2[C@@H]3CC=C4c5sc(Nc6ccncc6)nc5CC[C@]4(C)[C@H]3CC[C@@]21C	-24% (active)
C#C[C@]1(O)CC[C@H]2[C@@H]3CC=C4c5sc(-c6ccc(OC)cc6)nc5CC[C@]4(C)[C@H]3CC[C@@]21C	21.1%
COc1ccc(-c2nc(C(Cl)Cl)nc3cc(-c4ccccc4)nn23)cc1	-7.77% (active)
CN1CCC[C@]2(C)[C@H]3CC[C@@H]4[C@@H]5[C@H]6OC[C@@]5(CCC6(C)C)CC[C@@]4(C)[C@]3(C)CC[C@H]2C1(C)C	30.6%
COc1ccc(NC2=C(Cl)C(=O)c3nc(C)ccc3C2=O)cc1OC	9.95% (active)
CN1CCN(Cc2ccc(NC(=O)c3cncc(C#Cc4cnc5ccc(OCC6(C)COC6)nn45)c3)cc2C(F)(F)F)CC1	-27.6% (active)
Clc1ccc2c(N/N=C/c3c[nH]c4ccccc34)ccnc2c1	-34.7% (active)
c1ccc(-c2n(Cc3ccc4ccccc4c3)c3c4ccccc4c4ccccc4c3[n+]2Cc2ccc3ccccc3c2)cc1	-61.4% (active)
COc1ccc(S(=O)(=O)NCCCNc2nccc(-c3[nH]c(-c4ccccc4)nc3-c3ccc(Cl)c(O)c3)n2)cc1	43.2%
COc1cc(-c2nc3sccn3c2-c2ccnc(S(C)(=O)=O)n2)ccc1F	93.9%
COc1ccc2[nH]cc(/C=N/Nc3ccnc4cc(Cl)ccc34)c2c1	-56.1% (active)
Cn1ccnc1C(=O)/C=C/c1ccc(CNC(=O)c2c(F)c(F)c(F)c(F)c2F)cc1	20%
CC(C)NC(=O)c1cc(-c2ccc(NC(=O)Nc3ccc(N4CCOCC4)c(C(F)(F)F)c3)cc2)nc2cccnc12	12.6%
CCc1cccc2c3c(sc12)C(c1ccc(OC)cc1)C(C#N)=C(/N=C/c1ccc(Cl)cc1)O3 (stereo not given)	2.87% (active)
N#Cc1c(NC(=O)c2ccc(F)c(Cl)c2)sc2c1CCC(=O)C2	-14.5% (active)
CCO/C=N/C1=C(C#N)C(c2ccc(OC)cc2)c2sc3c(CC)cccc3c2O1 (stereo not given)	9.99% (active)
O=C(NNc1nc2cc(F)ccc2n2c(CO)ccc12)c1cnccn1	-27.4% (active)
